Laboratory results published in PubChem BioAssay (NCATS).
A number with no mark means an inactive call. Results filed as inconclusive are left out. Active and inactive are the calls of the source. Unless noted, calls follow the shape of the dose curve; as a rule, active = well fitted curve in either direction with a large enough effect (not every such curve was filed as active); inconclusive = small, poorly fitted or top-dose-only effect, or another doubt; inactive = flat fitted curve, though single readings scatter.

Assays:
[1] = target: Lysosomal acid glucosylceramidase (Homo sapiens) (UniProt P04062); experiment: Glucocerebrosidase-p2 (AID 348; in the data active = potency below about 10 µM; also: potency is read from the fitted curve at half-maximal effect); conditions: purified GBA, blue fluorogenic substrate, 40 min
Chain of Lysosomal acid glucosylceramidase (Homo sapiens) (P04062 whole entry, looked up): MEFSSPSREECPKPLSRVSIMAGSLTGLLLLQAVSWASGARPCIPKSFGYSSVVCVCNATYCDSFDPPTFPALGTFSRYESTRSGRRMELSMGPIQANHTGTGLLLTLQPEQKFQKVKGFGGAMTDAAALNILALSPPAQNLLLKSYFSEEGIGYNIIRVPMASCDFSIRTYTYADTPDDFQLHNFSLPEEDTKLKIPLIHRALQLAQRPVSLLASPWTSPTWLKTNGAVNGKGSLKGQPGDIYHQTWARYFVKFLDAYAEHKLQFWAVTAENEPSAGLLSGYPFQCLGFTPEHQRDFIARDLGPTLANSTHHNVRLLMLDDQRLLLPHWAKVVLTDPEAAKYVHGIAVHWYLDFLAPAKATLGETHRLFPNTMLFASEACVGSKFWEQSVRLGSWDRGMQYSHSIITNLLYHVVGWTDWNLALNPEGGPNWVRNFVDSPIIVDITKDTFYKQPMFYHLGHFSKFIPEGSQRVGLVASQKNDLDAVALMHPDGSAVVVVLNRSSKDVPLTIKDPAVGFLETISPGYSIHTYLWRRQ
How it was run: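 Normal human glucocerebrosidase (0.2 nM) with blue fluorogenic substrate (80 uM final) in citrate/phosphate pH 5.9 with 10mM sodium taurocholate, 0.01% tween-20; 40 min RT, NaOH/glycine stop; fluorescence Ex 365/Em 440; AC50 from a titration from 0.6 nM upwards.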

[2] = AP1 Signaling Pathway (AID 357); conditions: ME-180 AP-1-bla reporter, EGF-induced, beta-lactamase ratio, 5 h; at 7.69 µM (top of the series) unless noted;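 also: ME-180 reporter cells stimulated with EGF at its EC50 level; % is scaled to controls: 0 for no effect and ±100 for the full control effect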
How it was run: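 Beta-lactamase reporter under AP-1 response element, ME-180 background. Stimulus: EC50 EGF. Compound exposure 5 h, 37 °C. Detection: CCF4, 2.5 h RT, 460/530 nm. Values: AC50 from titration.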

[3] = NFAT Signaling Pathway (AID 444); conditions: Jurkat NFAT-bla M1, carbachol, beta-lactamase ratio, 5 h; at 7.69 µM (top of the series) unless noted;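 also: carbachol stimulus at about its EC50 of 1 µM final; % is scaled to controls: 0 for no effect and ±100 for the full control effect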
How it was run: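 Jurkat cells carrying an NFAT-driven β-lactamase reporter and co-transfected muscarinic M1 receptor were treated with compound plus carbachol (1 uM final, an EC50 level) for 5 h at 37 °C. CCF4 loading followed for 1 h at RT; 460/530 nm ratio gave %activity.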

[4] = Stat Signaling Pathway (AID 446); conditions: ME-180 SIE beta-lactamase reporter, IL-6 stimulated, 5 h; at 7.69 µM (top of the series) unless noted;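 also: ME-180 cervical cancer cells given 40 pM IL-6 alongside compound; SIE-controlled beta-lactamase reporter measured as 460/530 nm FRET emission ratio; % is scaled to controls: 0 for no effect and ±100 for the full control effect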
How it was run: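 Normalization used AC90 stimulation (300 pM IL-6) and AC90 inhibition (125 nM pan-JAK inhibitor at 40 pM IL-6). The underlying signal is SIE-driven beta-lactamase in ME-180 cells after 5 h IL-6 exposure with compound.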

[5] = target: Glucocorticoid receptor (Homo sapiens) (UniProt P04150); experiment: GR-GFP Redistribution (AID 450;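 active = compounds whose dose series gives a full or clear partial fitted curve of increased nuclear translocation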; also: potency is read from the fitted curve at half-maximal effect); conditions: U2OS GR-GFP nuclear translocation, laser cytometry, 2 h
Chain of Glucocorticoid receptor (Homo sapiens) (P04150 whole entry, looked up, the tested form may be a part): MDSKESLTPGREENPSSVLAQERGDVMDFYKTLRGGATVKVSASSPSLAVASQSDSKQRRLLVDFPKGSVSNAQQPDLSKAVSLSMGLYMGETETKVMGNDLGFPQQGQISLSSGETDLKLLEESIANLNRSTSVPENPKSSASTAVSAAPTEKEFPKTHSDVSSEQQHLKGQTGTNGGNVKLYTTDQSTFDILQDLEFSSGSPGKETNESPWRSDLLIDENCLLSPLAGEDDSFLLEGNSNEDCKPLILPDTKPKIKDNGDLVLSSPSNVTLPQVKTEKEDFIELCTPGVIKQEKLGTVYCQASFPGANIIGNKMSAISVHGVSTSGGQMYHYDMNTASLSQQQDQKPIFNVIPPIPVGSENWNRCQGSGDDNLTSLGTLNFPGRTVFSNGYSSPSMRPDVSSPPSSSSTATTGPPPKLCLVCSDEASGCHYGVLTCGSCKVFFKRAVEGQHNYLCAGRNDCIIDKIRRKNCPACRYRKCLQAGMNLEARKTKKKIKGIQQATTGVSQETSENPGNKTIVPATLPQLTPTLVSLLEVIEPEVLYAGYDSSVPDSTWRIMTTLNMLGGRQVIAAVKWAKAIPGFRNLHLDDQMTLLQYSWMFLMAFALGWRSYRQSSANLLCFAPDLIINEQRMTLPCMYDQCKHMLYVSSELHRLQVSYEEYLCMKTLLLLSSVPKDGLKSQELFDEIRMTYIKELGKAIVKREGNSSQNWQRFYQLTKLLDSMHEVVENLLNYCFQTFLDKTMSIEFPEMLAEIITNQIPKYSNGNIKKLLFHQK

[6] = target: Glucocorticoid receptor (Homo sapiens) (UniProt P04150); experiment: GR-EFC Redistribution (AID 451; calls by dose curve; also: potency is read from the fitted curve at half-maximal effect); conditions: CHO-K1 GR-EFC translocation, beta-gal luminescence, 2 h
How it was run: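 CHO-K1 cells stably expressing nuclear-localized β-gal enzyme acceptor and GR fused C-terminally to the enzyme donor fragment; ligand-driven nuclear translocation restores β-gal by complementation. Compounds titrated up to 46 uM final, 2 h at 37 °C; luminescence read.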

[7] = target: Mitogen-activated protein kinase 10 (Mus musculus) (UniProt Q61831); experiment: JNK3 AlphaScreen Assay (AID 530); conditions: JNK3 lysate, c-Jun phosphorylation; series mostly up to 11.4 µM;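 also: kinase came from lysate of stimulated human HepG2 cells; signal reports phosphorylation of biotinylated GST-cJun 1-79 at Ser73 with 10 µM ATP; % is scaled to controls: 0 for no effect and ±100 for the full control effect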
How it was run: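 Phosphorylation of biotinylated GST-cJun(1-79) at Ser73 is measured by AlphaScreen proximity luminescence. Enzyme is JNK3 in HepG2 lysates activated with interleukin-1beta and tumor necrosis factor alpha; ATP is 10 uM final.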

[8] = target: 3',5'-cyclic-AMP phosphodiesterase 4B (Homo sapiens) (UniProt Q07343); experiment: qHTS Assay for Inhibitors of PDE-IV (AID 607; active = well fitted activation curve with a large enough effect in the main read-out, with a control signal flat, not every such curve was filed as active; also: % of control where 0% means no effect); conditions: HEK293 ACTOne CNG channel cells, membrane potential fluorescence; series mostly up to 22.9 µM
Chain of 3',5'-cyclic-AMP phosphodiesterase 4B (Homo sapiens) (Q07343 whole entry, looked up): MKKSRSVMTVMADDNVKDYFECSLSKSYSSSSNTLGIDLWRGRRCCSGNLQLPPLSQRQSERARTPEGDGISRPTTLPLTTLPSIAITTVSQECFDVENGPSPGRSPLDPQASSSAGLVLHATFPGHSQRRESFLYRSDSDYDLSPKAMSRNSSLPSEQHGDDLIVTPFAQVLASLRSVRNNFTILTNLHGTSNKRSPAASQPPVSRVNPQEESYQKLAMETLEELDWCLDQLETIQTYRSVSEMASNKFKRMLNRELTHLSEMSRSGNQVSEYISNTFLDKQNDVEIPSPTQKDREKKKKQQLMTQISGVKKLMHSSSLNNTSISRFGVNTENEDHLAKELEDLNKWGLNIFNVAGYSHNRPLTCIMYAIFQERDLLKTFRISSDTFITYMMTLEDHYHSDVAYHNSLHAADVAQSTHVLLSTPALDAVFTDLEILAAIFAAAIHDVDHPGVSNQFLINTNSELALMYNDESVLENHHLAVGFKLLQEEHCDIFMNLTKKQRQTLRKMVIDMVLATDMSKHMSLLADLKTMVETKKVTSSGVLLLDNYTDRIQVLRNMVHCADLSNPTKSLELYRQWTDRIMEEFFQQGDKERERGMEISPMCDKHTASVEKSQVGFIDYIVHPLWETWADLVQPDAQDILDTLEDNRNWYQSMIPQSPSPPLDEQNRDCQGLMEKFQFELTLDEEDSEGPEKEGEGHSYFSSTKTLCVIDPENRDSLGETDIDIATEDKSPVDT
How it was run: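 HEK293 ACTOne cells with CNG channel (1000/well), endogenous PDE4; membrane potential dye, compounds up to 22.9 uM final. Fluorescence Ex 535/Em 590; RO 20-1724 (100 uM final) as reference.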

[9] = qHTS Assay for Identification of Small Molecule Agonists for Hypoxia Response Element Signaling Pathway (AID 914; active = well fitted activation curve with a large enough effect in the signal ratio, with a control signal flat, not every such curve was filed as active; the % refers to the signal ratio; also: % of control where 0% means no effect); conditions: ME-180 (cervical carcinoma) HRE-bla reporter, beta-lactamase ratio, CoCl2, 17 h; activation: active compounds read high
How it was run: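 Read-out: CCF4 FRET ratio of 460nm to 530nm emission (excitation 405nm) after 2.5 hours at room temperature, taken from HRE-bla ME-180 cells that had been exposed to compound and EC50 CoCl2 for 17 hours.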

[10] = target: Cytochrome P450 2C19 (Homo sapiens) (UniProt P33261); experiment: qHTS Assay for Inhibitors and Substrates of Cytochrome P450 2C19 (AID 899; active = well fitted curve in the direction sought with a large enough effect; an effect the other way counts as inactive or inconclusive; also: potency is read from the fitted curve at half-maximal effect; nearly all actives have a fitted effect of over 60% in size); conditions: recombinant CYP2C19, luciferin-H EGE luminescence; series mostly up to 11.4 µM
Chain of Cytochrome P450 2C19 (Homo sapiens) (P33261 whole entry, looked up): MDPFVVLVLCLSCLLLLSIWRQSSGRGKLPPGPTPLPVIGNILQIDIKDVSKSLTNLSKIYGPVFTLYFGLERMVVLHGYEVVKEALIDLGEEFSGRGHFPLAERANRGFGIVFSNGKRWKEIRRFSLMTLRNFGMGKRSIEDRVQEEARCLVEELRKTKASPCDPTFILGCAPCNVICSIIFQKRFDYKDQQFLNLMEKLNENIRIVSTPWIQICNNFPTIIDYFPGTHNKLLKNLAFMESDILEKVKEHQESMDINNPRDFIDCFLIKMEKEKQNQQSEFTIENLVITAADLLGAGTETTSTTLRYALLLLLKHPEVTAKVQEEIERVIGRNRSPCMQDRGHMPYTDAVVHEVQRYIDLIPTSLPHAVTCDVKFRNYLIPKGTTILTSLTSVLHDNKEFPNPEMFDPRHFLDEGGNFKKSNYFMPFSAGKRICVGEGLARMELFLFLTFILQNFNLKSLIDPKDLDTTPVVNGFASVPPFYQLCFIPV
How it was run: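 In 50mM KPO4, the reaction held 5nM enzyme and KM-level (10uM) Luciferin-H EGE; it ran 60 min at 37C after NADPH regeneration and a 10 min compound preincubation. Luminescence values were scaled to 57uM ketoconazole as complete inhibition.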

[11] = target: Cytochrome P450 3A4 (Homo sapiens) (UniProt P08684); experiment: qHTS Assay for Inhibitors and Substrates of Cytochrome P450 3A4 (AID 884; active = well fitted curve in the direction sought with a large enough effect; an effect the other way counts as inactive or inconclusive; also: potency is read from the fitted curve at half-maximal effect; nearly all actives have a fitted effect of over 50% in size); conditions: recombinant CYP3A4, Luciferin-PPXE luminescence; series mostly up to 57.1 µM
Chain of Cytochrome P450 3A4 (Homo sapiens) (P08684 whole entry, looked up): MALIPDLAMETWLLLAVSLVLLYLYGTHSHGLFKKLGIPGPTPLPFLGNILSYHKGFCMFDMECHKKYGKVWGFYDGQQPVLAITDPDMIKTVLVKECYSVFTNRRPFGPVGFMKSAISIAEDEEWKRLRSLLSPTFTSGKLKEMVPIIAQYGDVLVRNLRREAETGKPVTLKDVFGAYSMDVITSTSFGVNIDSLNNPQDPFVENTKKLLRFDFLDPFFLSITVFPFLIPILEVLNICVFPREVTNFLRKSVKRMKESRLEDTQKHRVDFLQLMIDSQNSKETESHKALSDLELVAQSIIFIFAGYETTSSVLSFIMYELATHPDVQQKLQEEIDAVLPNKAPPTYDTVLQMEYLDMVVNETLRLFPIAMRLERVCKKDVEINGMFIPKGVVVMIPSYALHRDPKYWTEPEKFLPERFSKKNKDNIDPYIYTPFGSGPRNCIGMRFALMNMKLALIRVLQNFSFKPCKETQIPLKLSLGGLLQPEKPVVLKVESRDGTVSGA
How it was run: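 Luminescent readout of luciferin produced by CYP3A4 (20 nM) dealkylation of Luciferin-PPXE, 25 uM (its KM). NADPH-driven reaction ran 60 min at RT after 10 min compound preincubation; data scaled to 57 uM ketoconazole as 100% inhibition.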

[12] = target: Cytochrome P450 3A4 (Homo sapiens) (UniProt P08684); experiment: qHTS Assay for Activators of Cytochrome P450 3A4 (AID 885; active = well fitted curve in the direction sought with a large enough effect; an effect the other way counts as inactive or inconclusive; also: nearly all actives have a fitted effect of over 65% in size); conditions: recombinant CYP3A4, Luciferin-PPXE luminescence, 60 min; series mostly up to 11.4 µM
How it was run: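 Human CYP3A4 dealkylates Luciferin-PPXE to luciferin, which luciferase detection converts to light. Substrate was at its KM (25uM), buffer 200mM KPO4, reaction 60 min at RT.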

[13] = Confirmation and Secondary Assay for Modulators of Hemoglobin Beta Chain Splicing at IVS2 654 locus (AID 910; active = well fitted curve in the direction sought with a large enough effect; an effect the other way counts as inactive or inconclusive;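 also: per-well total GFP intensity by laser scanning cytometry after 2-day treatment; % of control where 0% means no effect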); conditions: HeLa EGFP-654 splicing reporter, GFP fluorescence, 48 h; series mostly up to 38.3 µM
How it was run: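 HeLa cells stably carrying EGFP interrupted by mutant beta-globin IVS2-654 intron (CMV-driven) were treated with compound for 2 days at 37C; corrected splicing was scored as total peak GFP intensity per well (488 nm excitation, 500-520 nm emission).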

[14] = target: Cytochrome P450 2C9 (Homo sapiens) (UniProt P11712); experiment: qHTS Assay for Inhibitors and Substrates of Cytochrome P450 2C9 (AID 883; active = well fitted curve in the direction sought with a large enough effect; an effect the other way counts as inactive or inconclusive; also: potency is read from the fitted curve at half-maximal effect; nearly all actives have a fitted effect of over 60% in size); conditions: recombinant CYP2C9, luciferin-H luminescence, 60 min; series mostly up to 11.4 µM
Chain of Cytochrome P450 2C9 (Homo sapiens) (P11712 whole entry, looked up): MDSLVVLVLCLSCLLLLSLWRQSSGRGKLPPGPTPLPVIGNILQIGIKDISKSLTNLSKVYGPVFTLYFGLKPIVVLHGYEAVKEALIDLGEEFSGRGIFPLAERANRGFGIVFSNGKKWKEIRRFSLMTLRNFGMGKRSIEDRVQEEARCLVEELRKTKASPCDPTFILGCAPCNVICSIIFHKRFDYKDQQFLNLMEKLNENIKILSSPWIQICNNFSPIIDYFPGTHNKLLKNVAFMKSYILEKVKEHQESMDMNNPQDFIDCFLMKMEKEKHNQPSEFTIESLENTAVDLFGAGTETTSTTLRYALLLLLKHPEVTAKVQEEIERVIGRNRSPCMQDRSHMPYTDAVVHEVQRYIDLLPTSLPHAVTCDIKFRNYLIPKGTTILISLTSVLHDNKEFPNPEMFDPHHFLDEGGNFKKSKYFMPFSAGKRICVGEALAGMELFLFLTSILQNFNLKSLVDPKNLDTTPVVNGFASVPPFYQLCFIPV
How it was run: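 CYP2C9 deoxyluciferin hydroxylation, 37C, 60 min with NADPH regeneration; 10nM enzyme, 100uM Luciferin-H (KM). Glo detection reagent stopped reaction; luminescence normalized to sulphaphenazole (57uM) full inhibition.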

SMILES | Potency [1] [µM] | activity change, negative = inhibition [2] [%] | activity change, negative = inhibition [3] [%] | activity, negative = inhibition [4] [%] | Potency [5] [µM] | Potency [6] [µM] | Potency [7] | Potency [8] | activation [9] [%] | Potency [10] | Potency [11] | Potency [12] | outcome [13] | Potency [14]
NC1=N[C@H](c2ccc(Cl)cc2)N(c2ccc(S(=O)(=O)Nc3ncccn3)cc2)C(N)=N1 | > 11.4 | -10.6 | -0.0424 | -0.946 | > 46 | > 9.22 | inactive | inactive |  |  |  |  |  | 
Nc1ccc(Cc2ccc(N)c(C(=O)O)c2)cc1C(=O)O | > 11.4 | 12.6 | 16.6 | 1.75 | > 46 | > 9.22 | inactive | inactive |  |  |  |  |  | 
CC(CO)(CO)Nc1ncnc2ccccc12 | > 11.4 | 4.46 | 9.62 | 12.4 | > 46 | > 9.22 | inactive | inactive |  |  |  |  |  | 
CC(C)=C[C@H]1[C@@H](COC(=O)c2cc3c(cc2Cl)OCO3)C1(C)C | > 11.4 | 9.62 | 1.43 | 13.6 | > 46 | > 9.22 | inactive | inactive |  |  |  |  |  | 
O=C1c2ccccc2C(=O)N1c1ccc(Cc2ccc(N3C(=O)c4ccccc4C3=O)cc2)cc1 | > 11.4 | -0.978 | 8.54 | -2.37 | > 46 | > 9.22 | inactive | inactive |  |  |  |  |  | 
C[N+](C)(C)CC(=O)N/N=C\c1ccncc1 | > 11.4 | -2.8 | 3.32 | 8.79 | > 46 | > 9.22 | inactive | inactive |  |  |  |  |  | 
NC(=O)C[C@@H](N)c1nn[nH]n1 | > 11.4 | 9.01 | 14.8 | 9.79 | > 46 | > 9.22 | inactive | inactive |  |  |  |  |  | 
O=C(CN1C(=O)c2ccccc2C1=O)[C@@H](O)CN1C(=O)c2ccccc2C1=O | > 11.4 | -10.3 | 13.9 | -0.0648 | > 46 | > 9.22 | inactive | inactive |  |  |  |  |  | 
C=CCNS(=O)(=O)c1ncnc2nc[nH]c12 | > 11.4 | -7.02 | -12.1 | 14.4 | > 46 | > 9.22 | inactive | inactive |  |  |  |  |  | 
COc1cc(NCC[C@@H]2CCCCN2)c2ncccc2c1 | > 11.4 | 28.5 | -23.9 | 13.7 | > 46 | > 9.22 | inactive | inactive |  |  |  |  |  | 
Cc1nc(-c2ccccc2)c(Cc2ccccc2O)c(=O)[nH]1 | > 11.4 | -9.11 | 4.59 | 0.211 | > 46 | > 9.22 | inactive | inactive |  |  |  |  |  | 
CC(C)[C@H](Nc1ncnc2nc[nH]c12)C(=O)O | > 11.4 | 7.63 | -3.53 | -3.88 | > 46 | > 9.22 | inactive | inactive |  |  |  |  |  | 
Nc1nc2c(ncn2[C@H]2CC[C@@H](CO)O2)c(=O)n1C(=O)c1ccccc1 | > 11.4 | 5.69 | -10.1 | 0.604 | > 46 | > 9.22 | inactive | inactive |  |  |  |  |  | 
CC1(C)[C@@H](CC(=O)O)CCC[C@@H]1CC(=O)O | > 11.4 | 2.47 | 5.58 | 1.3 | > 46 | > 9.22 | inactive | inactive |  |  |  |  |  | 
CN(C)CCSS(=O)(=O)O | > 11.4 | 6.2 | 5.08 | -1.46 | > 46 | > 9.22 | inactive | inactive |  |  |  |  |  | 
CCCc1cc(COC)c(C#N)c(=O)[nH]1 | > 11.4 | 1.77 | -2.55 | 3.43 | > 46 | > 9.22 | inactive | inactive |  |  |  |  |  | 
Clc1ccc(CSc2ncnc3c2ncn3[C@@H]2CCCCO2)cc1 | > 11.4 | -8.23 | 12.9 | -14.7 | > 46 | > 9.22 | inactive | inactive |  |  |  |  |  | 
O=C(O)[C@H](Cc1ccccc1)N1C(=O)c2ccccc2C1=O | > 11.4 | -3.82 | 16.6 | -2.52 | > 46 | > 9.22 | inactive | inactive |  |  |  |  |  | 
c1ccc(-c2cnc(-c3ccc(-c4ncc(-c5ccccc5)o4)cc3)o2)cc1 | > 11.4 | -0.667 | 14.2 | -0.742 | > 46 | > 9.22 | inactive | inactive | 15 |  |  |  |  | 
Clc1ccccc1/C=C\c1ccnc2ccccc12 | > 11.4 | -23.6 | 2.98 | 1.25 | > 46 | > 9.22 | inactive | inactive | -24.5 |  |  |  |  | 
O=C1c2ccccc2C(=O)c2c(Nc3cc4c5c(ccc6c7ccc8c9c(cc(Nc%10cccc%11c%10C(=O)c%10ccccc%10C%11=O)c(c3c56)c97)-c3ccccc3C8=O)C(=O)c3ccccc3-4)cccc21 | > 11.4 | 11.6 | 22.7 | 11.5 | > 46 | > 9.22 |  | inactive |  |  |  |  |  | 
Cc1ccc(N=Nc2c(O)c(S(=O)(=O)O)cc3cc(S(=O)(=O)O)ccc23)c(C)c1 | > 11.4 | 19.9 | 10.1 | -2.41 | > 46 | > 9.22 |  | inactive |  |  |  |  |  | 
OC[C@H](CCc1c[nH]c2ccccc12)c1c[nH]c2ccccc12 | > 11.4 | -11.6 | 29.4 | -1.35 | > 46 | > 9.22 | inactive | inactive | -29.3 |  |  |  |  | 
O=C(O)[C@@H]1CCCN1Cc1ccc2c(c1)OCO2 | > 11.4 | 2.76 | 10.2 | 0.869 | > 46 | > 9.22 | inactive | inactive | 7.45 |  |  |  |  | 
CC(=O)/C(=C\c1ccccc1F)C(=O)c1ccccc1 | > 11.4 | -4.86 | 2.06 | -1.38 | > 46 | > 9.22 | inactive | inactive |  | 2 µM (active) |  |  |  | 
CCN1CCC(O)([C@H](C(=O)O)c2ccccc2)CC1 | > 11.4 | -5.97 | 16.2 | 16.9 | > 46 | > 9.22 | inactive | inactive | -12.7 |  |  |  |  | 
CS(=O)(=O)Nc1cccc(-c2nc(NCc3cccnc3)c3ccccc3n2)c1 | > 11.4 | -19.8 | 23.6 | -19.5 | > 46 | > 46 | inactive |  |  |  | 2 µM (active) | inactive | inactive | 
O=C(O)c1ccc2c(c1C(=O)O)C(=O)OC2(c1ccc(O)cc1)c1ccc(O)cc1 | > 11.4 | 2.33 | 0.0722 | 1.84 | > 46 | > 9.22 | inactive | inactive | 9.96 |  |  |  |  | 
CSc1nc(C)cc(Nc2ccc(O)c(CN3CCCCC3)c2)n1 | > 11.4 | -6.95 | -16.1 | 2.99 | > 46 | > 9.22 | inactive | inactive | 4.77 |  |  |  |  | 
COc1ccc([C@@H](C)c2cc3c(cc2O)OCO3)cc1 | > 11.4 | -11.5 | -3.98 | 4.36 | > 46 | > 9.22 |  | inactive |  |  | 2.51 µM (active) | inactive |  | 1.58 µM (active)
